# Measured values taken from the supplement of paper PMC12645437, “Orthogonal IMiD-Degron Pairs Induce Selective Protein Degradation in Cells” (ACS Chemical Biology, 2025).
# Over roughly 8,300 sequences, “log2 fold change of degron read counts, EGFP-low vs EGFP+ sorted cells (limma voom), compound-induced degradation” has its median near -1.1; the highest 2% begin near 3.2. For the sample, the highest values were picked, then their nearest neighbours and some sequences at random.
# T1: CRBN, Q96SW2
# T1 chain: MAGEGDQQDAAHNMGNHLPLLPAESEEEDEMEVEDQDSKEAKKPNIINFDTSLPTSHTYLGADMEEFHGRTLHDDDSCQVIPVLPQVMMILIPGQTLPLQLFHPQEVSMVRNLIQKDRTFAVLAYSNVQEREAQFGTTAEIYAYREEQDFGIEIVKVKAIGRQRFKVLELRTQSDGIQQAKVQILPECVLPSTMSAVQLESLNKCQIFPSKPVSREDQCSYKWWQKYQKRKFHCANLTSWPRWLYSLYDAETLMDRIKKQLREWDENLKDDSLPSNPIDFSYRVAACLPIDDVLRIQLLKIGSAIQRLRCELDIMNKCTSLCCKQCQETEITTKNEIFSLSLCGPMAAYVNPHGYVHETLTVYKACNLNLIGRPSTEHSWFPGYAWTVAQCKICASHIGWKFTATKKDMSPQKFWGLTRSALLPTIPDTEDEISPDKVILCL
# Target: T1, CRBN, Q96SW2
# Assay: log2 fold change of degron read counts, EGFP-low vs EGFP+ sorted cells (limma voom), compound-induced degradation; higher = more compound-induced degradation of the degron-EGFP fusion; degrons are variants of IKZF1/3 zinc finger 2; compound dose not given here
# Conditions: Jurkat, 18 h
# [1] = compound: compound 19 (5-tert-butyl-thalidomide)
# [2] = compound: compound 22 (5-morpholino-thalidomide)
# [3] = compound: compound 33 (diphenyl IMiD analogue)
# 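Note: pooled lentiviral library of zinc finger degron-EGFP fusions in mCherry-positive Jurkat cells, FACS-sorted after compound exposure, with degron abundance counted by next-generation sequencing.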
sequence,measurement,setting,value
"FSCNICGASFTQKGNLLRHIKL [46F_47S_49N_50I_52G_53A_54S_55F_67L_, Q9UKT9]",log2 fold change of degron read counts,[1],1.66
same,log2 fold change of degron read counts,[2],1.77
same,log2 fold change of degron read counts,[3],1.15
same,log2 fold change of degron read counts,compound: thalidomide,0.544
"FCCPQCGAMFTQKGNLLRHIKL [46F_47C_49P_50Q_52G_53A_54M_55F_67L_, Q9UKT9]",log2 fold change of degron read counts,[1],-1.18
same,log2 fold change of degron read counts,[2],-1.69
same,log2 fold change of degron read counts,[3],0.335
same,log2 fold change of degron read counts,compound: thalidomide,-0.935
"LYCNQCGFVCTQKGNLLRHIKL [46L_47Y_49N_50Q_52G_53F_54V_55C_67L_, Q9UKT9]",log2 fold change of degron read counts,[1],-0.977
same,log2 fold change of degron read counts,[2],-0.96
same,log2 fold change of degron read counts,[3],-1.36
same,log2 fold change of degron read counts,compound: thalidomide,-1.76
"FHCNQCGAVFTQKGNLLRHIKL [46F_47H_49N_50Q_52G_53A_54V_55F_67L_, Q9UKT9]",log2 fold change of degron read counts,[1],-1.89
same,log2 fold change of degron read counts,[2],-2.19
same,log2 fold change of degron read counts,[3],-1.71
same,log2 fold change of degron read counts,compound: thalidomide,-2
"FDCNVCGATFTQKGNLLRHIKL [46F_47D_49N_50V_52G_53A_54T_55F_67L_, Q9UKT9]",log2 fold change of degron read counts,[1],-1.91
same,log2 fold change of degron read counts,[2],-2.32
same,log2 fold change of degron read counts,[3],-1.24
same,log2 fold change of degron read counts,compound: thalidomide,-1.1
"FECPICGHYFTQKGNLLRHIKL [46F_47E_49P_50I_52G_53H_54Y_55F_67L_, Q9UKT9]",log2 fold change of degron read counts,[1],-2.41
same,log2 fold change of degron read counts,[2],-2.69
same,log2 fold change of degron read counts,[3],-1.81
same,log2 fold change of degron read counts,compound: thalidomide,-1.2
"FECDVCGAWFTQKGNLLRHIKL [46F_47E_49D_50V_52G_53A_54W_55F_67L_, Q9UKT9]",log2 fold change of degron read counts,[1],-3.45
same,log2 fold change of degron read counts,[2],-3.71
same,log2 fold change of degron read counts,[3],-2.2
same,log2 fold change of degron read counts,compound: thalidomide,-2.52
"FQCNICGAAFTQKGNLLRHIKL [46F_47Q_49N_50I_52G_53A_54A_55F_67L_, Q9UKT9]",log2 fold change of degron read counts,[1],1.01
same,log2 fold change of degron read counts,[2],2.28
same,log2 fold change of degron read counts,[3],1.53
same,log2 fold change of degron read counts,compound: thalidomide,3.39
"FRCNICGAAFTQKGNLLRHIKL [46F_47R_49N_50I_52G_53A_54A_55F_67L_, Q9UKT9]",log2 fold change of degron read counts,[1],1.09
same,log2 fold change of degron read counts,[2],1.5
same,log2 fold change of degron read counts,[3],1.96
same,log2 fold change of degron read counts,compound: thalidomide,1.32
"FWCNICGAAFTQKGNLLRHIKL [46F_47W_49N_50I_52G_53A_54A_55F_67L_, Q9UKT9]",log2 fold change of degron read counts,[1],2.29
same,log2 fold change of degron read counts,[2],3.32
same,log2 fold change of degron read counts,[3],1.66
same,log2 fold change of degron read counts,compound: thalidomide,0.348
"FYCNICGAAFTQKGNLLRHIKL [46F_47Y_49N_50I_52G_53A_54A_55F_67L_, Q9UKT9]",log2 fold change of degron read counts,[1],2.66
same,log2 fold change of degron read counts,[2],2.97
same,log2 fold change of degron read counts,[3],1.81
same,log2 fold change of degron read counts,compound: thalidomide,-0.259
"FACNICGAAFTQKGNLLRHIKL [46F_47A_49N_50I_52G_53A_54A_55F_67L_, Q9UKT9]",log2 fold change of degron read counts,[1],2.77
same,log2 fold change of degron read counts,[2],2.64
same,log2 fold change of degron read counts,[3],0.592
same,log2 fold change of degron read counts,compound: thalidomide,0.334
"FECNICGAAFTQKGNLLRHIKL [46F_47E_49N_50I_52G_53A_54A_55F_67L_, Q9UKT9]",log2 fold change of degron read counts,[1],0.374
same,log2 fold change of degron read counts,[2],-0.891
same,log2 fold change of degron read counts,[3],1.05
same,log2 fold change of degron read counts,compound: thalidomide,2.1
"FCCEQCGANFTQKGNLLRHIKL [46F_47C_49E_50Q_52G_53A_54N_55F_67L_, Q9UKT9]",log2 fold change of degron read counts,[1],-1.5
same,log2 fold change of degron read counts,[2],-1.89
same,log2 fold change of degron read counts,[3],-0.599
same,log2 fold change of degron read counts,compound: thalidomide,-1.3
"FHCPICGHPFTQKGNLLRHIKL [46F_47H_49P_50I_52G_53H_54P_55F_67L_, Q9UKT9]",log2 fold change of degron read counts,[1],0.356
same,log2 fold change of degron read counts,[2],-0.486
same,log2 fold change of degron read counts,[3],1.11
same,log2 fold change of degron read counts,compound: thalidomide,-0.0778
"LFCEICGFMCTQKGNLLRHIKL [46L_47F_49E_50I_52G_53F_54M_55C_67L_, Q9UKT9]",log2 fold change of degron read counts,[1],3.2
same,log2 fold change of degron read counts,[2],3.12
same,log2 fold change of degron read counts,[3],1.56
same,log2 fold change of degron read counts,compound: thalidomide,1.17
"FRCEICGRIFTQKGNLLRHIKL [46F_47R_49E_50I_52G_53R_54I_55F_67L_, Q9UKT9]",log2 fold change of degron read counts,[1],-2.12
same,log2 fold change of degron read counts,[2],-2.31
same,log2 fold change of degron read counts,[3],-0.593
same,log2 fold change of degron read counts,compound: thalidomide,-0.94
"FSCNQCGAVFTQKGNLLRHIKL [46F_47S_49N_50Q_52G_53A_54V_55F_67L_, Q9UKT9]",log2 fold change of degron read counts,[1],-1.79
same,log2 fold change of degron read counts,[2],-1.84
same,log2 fold change of degron read counts,[3],-0.0126
same,log2 fold change of degron read counts,compound: thalidomide,-1.8
"FMCEVCGAKFTQKGNLLRHIKL [46F_47M_49E_50V_52G_53A_54K_55F_67L_, Q9UKT9]",log2 fold change of degron read counts,[1],0.0707
same,log2 fold change of degron read counts,[2],-0.168
same,log2 fold change of degron read counts,[3],0.454
same,log2 fold change of degron read counts,compound: thalidomide,0.604
"FSCEVCGAKFTQKGNLLRHIKL [46F_47S_49E_50V_52G_53A_54K_55F_67L_, Q9UKT9]",log2 fold change of degron read counts,[1],3.08
same,log2 fold change of degron read counts,[2],1.75
same,log2 fold change of degron read counts,[3],-0.985
same,log2 fold change of degron read counts,compound: thalidomide,1.45
"FDCEVCGAKFTQKGNLLRHIKL [46F_47D_49E_50V_52G_53A_54K_55F_67L_, Q9UKT9]",log2 fold change of degron read counts,[1],1.57
same,log2 fold change of degron read counts,[2],-0.744
same,log2 fold change of degron read counts,[3],-2.09
same,log2 fold change of degron read counts,compound: thalidomide,0.993
"FRCEVCGAKFTQKGNLLRHIKL [46F_47R_49E_50V_52G_53A_54K_55F_67L_, Q9UKT9]",log2 fold change of degron read counts,[1],-0.518
same,log2 fold change of degron read counts,[2],-0.4
same,log2 fold change of degron read counts,[3],0.471
same,log2 fold change of degron read counts,compound: thalidomide,1.09
"FLCEVCGAKFTQKGNLLRHIKL [46F_47L_49E_50V_52G_53A_54K_55F_67L_, Q9UKT9]",log2 fold change of degron read counts,[1],0.27
same,log2 fold change of degron read counts,[2],-1.55
same,log2 fold change of degron read counts,[3],-0.283
same,log2 fold change of degron read counts,compound: thalidomide,1.49
"FECEVCGAKFTQKGNLLRHIKL [46F_47E_49E_50V_52G_53A_54K_55F_67L_, Q9UKT9]",log2 fold change of degron read counts,[1],0.451
same,log2 fold change of degron read counts,[2],-1.55
same,log2 fold change of degron read counts,[3],-0.965
same,log2 fold change of degron read counts,compound: thalidomide,2.59
"FICEVCGAKFTQKGNLLRHIKL [46F_47I_49E_50V_52G_53A_54K_55F_67L_, Q9UKT9]",log2 fold change of degron read counts,[1],-0.59
same,log2 fold change of degron read counts,[2],2.35
same,log2 fold change of degron read counts,[3],0.972
same,log2 fold change of degron read counts,compound: thalidomide,2.68
"FWCEVCGAKFTQKGNLLRHIKL [46F_47W_49E_50V_52G_53A_54K_55F_67L_, Q9UKT9]",log2 fold change of degron read counts,[1],3.74
same,log2 fold change of degron read counts,[2],3.86
same,log2 fold change of degron read counts,[3],1.64
same,log2 fold change of degron read counts,compound: thalidomide,1.54
"FKCEVCGAKFTQKGNLLRHIKL [46F_47K_49E_50V_52G_53A_54K_55F_67L_, Q9UKT9]",log2 fold change of degron read counts,[1],-1.41
same,log2 fold change of degron read counts,[2],-3.28
same,log2 fold change of degron read counts,[3],-3.54
same,log2 fold change of degron read counts,compound: thalidomide,-1.57
"FQCEVCGAKFTQKGNLLRHIKL [46F_47Q_49E_50V_52G_53A_54K_55F_67L_, Q9UKT9]",log2 fold change of degron read counts,[1],0.414
same,log2 fold change of degron read counts,[2],2.98
same,log2 fold change of degron read counts,[3],0.135
same,log2 fold change of degron read counts,compound: thalidomide,3.4
"FACEVCGAKFTQKGNLLRHIKL [46F_47A_49E_50V_52G_53A_54K_55F_67L_, Q9UKT9]",log2 fold change of degron read counts,[1],3.92
same,log2 fold change of degron read counts,[2],2.02
same,log2 fold change of degron read counts,[3],-1.57
same,log2 fold change of degron read counts,compound: thalidomide,0.889
"FGCEVCGAKFTQKGNLLRHIKL [46F_47G_49E_50V_52G_53A_54K_55F_67L_, Q9UKT9]",log2 fold change of degron read counts,[1],3.69
same,log2 fold change of degron read counts,[2],1.3
same,log2 fold change of degron read counts,[3],-1.12
same,log2 fold change of degron read counts,compound: thalidomide,1.16
